Source: PubChem BioAssay
In the library only some 6.7% were active in any assay of this set; here they are far more common.
C diff HTS – inhibitors of Clostridium difficile growth | Clostridium difficile clinical isolate growth, OD600, 24 h; active compounds read low | growth activity, negative = inhibition, % at 16 µg/mL (by protocol) | 86,000 compounds, 0.25% hits | AID 1259249;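 active = mean growth activity at or below -80% and every replicate also at or below -80%; inconclusive = mean at or below -80% but some replicate above -80%; inactive = mean growth activity above -80%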
Pf Dd2 growth – blocks growth of Plasmodium falciparum Dd2 parasites | P. falciparum Dd2 growth, SYBR Green, 72 h; active compounds read low | activity change, % at 10 µM | 94,000 compounds, 2.3% hits | AID 1159554; in the data active = activity change below about -80%; inconclusive = no clear call, values can overlap the other calls
T cruzi growth-1 – blocks T. cruzi growth in NIH3T3 culture; T. cruzi beta-gal in NIH3T3, GalScreen luminescence, 90 h; inhibition, % at 8.34 µM; 77,000 compounds, 5.9% hits;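 active = mean inhibition above about 93%, with at least 55% of replicates each passing it, limit read from the data, passing the limit was not always enough; inconclusive = only one of those two conditions holds; inactive = neither condition holds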
T cruzi growth-2 – inhibitors of T. cruzi proliferation | T. cruzi beta-gal in NIH3T3, GalScreen luminescence, 90 h | 5,600 compounds, 72% hits | inhibition, % at 8.35 µM | shares compounds with T cruzi growth-1 | AID 651739;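 active = mean replicate inhibition above about 95% and at least 55% of replicates individually reaching it, limit read from the data; inconclusive = only one of the two criteria is met; inactive = neither criterion is met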
T cruzi growth-3 – inhibitors of T. cruzi proliferation; shares compounds with T cruzi growth-1; T. cruzi beta-gal in NIH3T3, GalScreen luminescence, 90 h; inhibition, % at 2.09 µM; 5,600 compounds, 21% hits; AID 651740;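 active = mean inhibition above about 95%, with at least 55% of replicates also reaching it, limit read from the data; inconclusive = meets just one of the two conditions; inactive = meets neither condition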
3T3 cytotox – cytotoxicity in mouse NIH/3T3 fibroblasts. shares compounds with T cruzi growth-1. NIH/3T3 viability, CellTiter-Glo ATP luminescence, 90 h. cytotoxicity (signal decrease), % at 8.35 µM. 5,600 compounds, 14% hits. AID 651742;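 active = mean signal decrease across replicates above about 35% based on untreated-well scatter, with enough replicates individually passing, limit read from the data; inconclusive = no rule stated though some were filed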
3T3 cytotox 2 – NIH/3T3 (mouse) viability loss | NIH/3T3 viability, CellTiter-Glo ATP luminescence, 90 h | inhibition, % at 24.9 µM | shares compounds with T cruzi growth-1 | AID 651744 | 5,600 compounds, 56% hits;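 active = mean loss of cell viability signal at or above a set limit, and enough replicates individually reaching it; inconclusive = meets only the mean limit or only the replicate share; inactive = meets neither condition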
Each line names hits and unclear results; the compound was inactive in the other large screens (follow-up assays come after a bar, where shown).

C[C@@H]1CN([C@H](C)CO)C(=O)c2cc(C3=CCCC3)cnc2O[C@H]1CN(C)C(=O)Nc1ccc(C(F)(F)F)cc1	T cruzi growth-1 102 | T cruzi growth-2 98 | T cruzi growth-3 inactive | 3T3 cytotox inactive | 3T3 cytotox 2 59
COc1cccc(NC(=O)N(C)C[C@H]2OCc3cnnn3CCCC(=O)N([C@H](C)CO)C[C@H]2C)c1	none
COc1ccc(NC(=O)Nc2ccc3c(c2)[C@H]2C[C@H](CC(=O)NCCc4ccccc4)O[C@@H](CO)[C@H]2O3)cc1	T cruzi growth-1 148 | T cruzi growth-2 105 | T cruzi growth-3 inactive | 3T3 cytotox inactive | 3T3 cytotox 2 inactive
C[C@@H]1CN([C@H](C)CO)C(=O)c2cc(-c3ccccc3F)cnc2O[C@@H]1CN(C)C	none
C[C@H](CO)N1C[C@H](C)[C@@H](CN(C)C(=O)C2CCOCC2)Oc2ncc(C#CC3(O)CCCC3)cc2C1=O	none (no result: C diff HTS, T cruzi growth-1)
C[C@H](CO)N1C[C@H](C)[C@H](CN(C)C(=O)C2CCC2)Oc2ncc(Br)cc2C1=O	none (no result: C diff HTS)
Cc1ccc(NC(=O)Nc2ccc3c(c2)C(=O)N(C)[C@@H]2CC[C@@H](CC(=O)NCC(F)(F)F)O[C@H]2CO3)cc1	none (no result: Pf Dd2 growth)
C/C=C/c1ccc2c(c1)O[C@H](CN(C)S(=O)(=O)c1ccc(F)cc1)[C@H](C)CN([C@@H](C)CO)S2(=O)=O	none (no result: T cruzi growth-1)
CC(C)NC(=O)Nc1ccc2c(c1)CC(=O)N([C@@H](C)CO)C[C@H](C)[C@@H](CN(C)Cc1ccc3c(c1)OCO3)O2	none
CN1C(=O)c2cc(NC(=O)c3cnccn3)ccc2OC[C@@H]2O[C@H](CC(=O)N[C@@H]3CCN(Cc4ccccc4)C3)CC[C@H]21	none
Cc1noc(C)c1NC(=O)N(C)C[C@H]1OCCCC[C@@H](C)Oc2ccc(NC(=O)C3CCCCC3)cc2C(=O)N([C@@H](C)CO)C[C@H]1C	none
CCCC#Cc1ccc2c(c1)O[C@@H](CN(C)Cc1ccccn1)[C@H](C)CN([C@H](C)CO)S2(=O)=O	T cruzi growth-1 inconclusive (no result: Pf Dd2 growth) | T cruzi growth-2 96.9 | T cruzi growth-3 inactive | 3T3 cytotox 68.7 | 3T3 cytotox 2 105.3
C[C@@H]1CN([C@@H](C)CO)C(=O)c2cc(NS(=O)(=O)c3cccs3)ccc2O[C@@H](C)CCCCO[C@H]1CN(C)Cc1ccc(C(F)(F)F)cc1	none
C[C@H](CO)N1C[C@H](C)[C@H](CN(C)C(=O)Nc2ccccc2)OCCCC[C@H](C)Oc2ccc(NS(C)(=O)=O)cc2C1=O	none
CN1CCN(C(=O)C[C@@H]2CC[C@@H]3[C@H](COC[C@H](O)CN3C(=O)C3CC3)O2)CC1	none
C[C@@H]1CN([C@@H](C)CO)S(=O)(=O)c2ccc(-c3cccnc3)cc2O[C@@H]1CN(C)C	T cruzi growth-1 inconclusive | T cruzi growth-2 97 | T cruzi growth-3 inactive | 3T3 cytotox inactive | 3T3 cytotox 2 inactive
COc1cccc(S(=O)(=O)N(C)C[C@@H]2Oc3ncc(C#CC(C)(C)O)cc3C(=O)N([C@H](C)CO)C[C@@H]2C)c1	none
COc1ccc(NC(=O)Nc2cccc3c2O[C@H](CN(C)Cc2ccc(-c4ccccc4)cc2)[C@H](C)CN([C@@H](C)CO)C3=O)cc1	none
Cc1ccc(S(=O)(=O)Nc2ccc3c(c2)CC(=O)N([C@H](C)CO)C[C@H](C)[C@H](CN(C)CC2CCCCC2)O3)cc1	none
CCS(=O)(=O)N1CCCCN2[C@H](CO)[C@H](c3ccc(C#Cc4ccccn4)cc3)[C@@H]2C1	none
Cc1ccc(-c2cnc3c(c2)C(=O)N([C@@H](C)CO)C[C@H](C)[C@@H](CN(C)Cc2ccccc2F)O3)cc1	T cruzi growth-1 115 | T cruzi growth-2 inactive | T cruzi growth-3 inactive | 3T3 cytotox inactive | 3T3 cytotox 2 inactive
C[C@@H](NC(=O)C[C@@H]1CC[C@@H](NC(=O)C2CC2)[C@H](CO)O1)c1ccccc1	none (no result: T cruzi growth-1)
CN(C)CC#Cc1ccc([C@H]2[C@@H](CO)N3CCCCN(C(=O)C4CC4)C[C@@H]23)cc1	none
C/C=C/c1ccc([C@@H]2[C@H](CO)N(Cc3ccccn3)[C@H]2CNC(C)=O)cc1	T cruzi growth-1 98 | T cruzi growth-2 inactive | T cruzi growth-3 inactive | 3T3 cytotox inactive | 3T3 cytotox 2 inactive
O=C(CN1CCOCC1)N1CCCCN2[C@@H](CO)[C@@H](c3ccc(C#Cc4ccccc4)cc3)[C@@H]2C1	T cruzi growth-1 98 | T cruzi growth-2 inactive | T cruzi growth-3 inactive | 3T3 cytotox inactive | 3T3 cytotox 2 103
C[C@H](CO)N1C[C@H](C)[C@H](CN(C)C)Oc2cc(C#CC3CCCCC3)ccc2S1(=O)=O	T cruzi growth-1 98 | T cruzi growth-2 106 | T cruzi growth-3 inactive | 3T3 cytotox 48 | 3T3 cytotox 2 103
Cc1noc(C)c1NC(=O)Nc1cccc2c1O[C@@H](CN(C)S(=O)(=O)c1ccc(Cl)cc1)[C@@H](C)CN([C@@H](C)CO)C2=O	none
C[C@@H]1CCCCO[C@@H](CN(C)C)[C@H](C)CN([C@@H](C)CO)C(=O)c2cc(NC(=O)c3ccncc3)ccc2O1	T cruzi growth-1 100 | T cruzi growth-2 inactive | T cruzi growth-3 inactive | 3T3 cytotox inactive | 3T3 cytotox 2 inactive
CN1CCN(C(=O)C[C@@H]2C[C@@H]3c4cc(NC(=O)NC5CCCCC5)ccc4O[C@@H]3[C@H](CO)O2)CC1	none (no result: C diff HTS)
CCC(=O)N(C)C[C@H]1Oc2cc(C#CCC3CCCC3)ccc2S(=O)(=O)N([C@@H](C)CO)C[C@@H]1C	T cruzi growth-1 128 | T cruzi growth-2 106 | T cruzi growth-3 inactive | 3T3 cytotox 43 | 3T3 cytotox 2 105
CCN(C[C@H]1N[C@H](CO)[C@H]1c1ccc(C2=CCCC2)cc1)C(=O)c1ccncc1	T cruzi growth-1 104 | T cruzi growth-2 inactive | T cruzi growth-3 inactive | 3T3 cytotox inactive | 3T3 cytotox 2 inactive
Cc1cccc(S(=O)(=O)N2C[C@H]3[C@@H](c4ccccc42)[C@H](CO)N3CC2CCCC2)c1	T cruzi growth-1 inconclusive | T cruzi growth-2 112 | T cruzi growth-3 inactive | 3T3 cytotox inactive | 3T3 cytotox 2 inconclusive
Cc1ccc(-c2ccc([C@H]3[C@@H](CO)N4CCCCN(C(=O)c5ccc(F)cc5)C[C@H]34)cc2)cc1	T cruzi growth-1 103.3 | T cruzi growth-2 105.8 | T cruzi growth-3 100.9 | 3T3 cytotox 46.0 | 3T3 cytotox 2 103.5
Cc1cccc(S(=O)(=O)N2C[C@H](O)COC[C@H]3O[C@H](CC(=O)Nc4ccc(-c5ccccc5)cc4)CC[C@@H]32)c1	T cruzi growth-1 inconclusive | T cruzi growth-2 104.3 | T cruzi growth-3 inactive | 3T3 cytotox inactive | 3T3 cytotox 2 99.4
COc1cccc(S(=O)(=O)N2C[C@@H](O)COC[C@@H]3O[C@H](CC(=O)N4CCN(c5ccccc5)CC4)CC[C@H]32)c1	none (no result: Pf Dd2 growth)
